Screening results (PubChem)
Resorufin autofl: resorufin region autofluorescence. 59,000 compounds, 0.04% hits. max dye-equivalent concentration, M. Compound fluorescence, resorufin region 547/598 nm, buffer; hits give high values. AID 588
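Tris 100 mM pH 8.0; compound added, 15 min RT; CCD imager read, ex 547 nm/em 598 nm; signal normalized to resorufin standard curve (six concentrations per plate) as dye-equivalent concentration.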
A488 autofl: compound autofluorescence in A488 spectral region; compound autofluorescence, A488 spectral region, dye equivalency; Compound Type: qHTS ECL - MLSMR; max dye equivalency, M; 59,000 compounds, 0.1% hits
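Autofluorescence read at ex 480/em 540 nm after 15 min RT in 100 mM Tris pH 8.0; compound signal normalized to A488 standard series on each plate, reported as dye-equivalent concentration at each test concentration.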
Rhodamine fluor: compound autofluorescence in rhodamine spectral region. Rhodamine-region fluorescence, 547/598 nm, Tris buffer; hits give high values. max dye-equivalent concentration, M. AID 594. 59,000 compounds, 0.05% hits; in the data active means max dye-equivalent concentration above about 11 nM; inconclusive means between about 1.1 nM and that limit
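Read-out is relative fluorescence at 547 nm excitation and 598 nm emission, expressed as dye-equivalent concentration using rhodamine standards on every plate. Each compound was profiled across a concentration series after 15 min in 100 mM Tris, pH 8.0.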
A647 autofl: compound autofluorescence in A647 spectral region; 59,000 tested, under 10 active; AID 592; Compound fluorescence, A647 channel (570/671 nm), Tris buffer; max dye-equivalent concentration, M;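 further: values scaled relative to a standard on each plate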
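Each compound's intrinsic fluorescence at 570 nm excitation and 671 nm emission is measured across its concentration series in 100 mM Tris, pH 8.0, after 15 min at room temperature, and reported relative to an A647 curve.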
Texas Red fluor: compound fluoresces in the Texas Red spectral region; 59,000 compounds, 0.06% hits; Compound fluorescence, Texas Red channel, 547/618 nm; hits give high values; max dye-equivalent concentration, M; in the data active means max dye-equivalent concentration above about 10 nM; inconclusive means between about 1.1 nM and that limit
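Compound fluorescence was read after 15 min at room temperature in 100 mM Tris, pH 8.0, using 547 nm excitation and 618 nm emission across a concentration series. It was expressed as Texas Red dye-equivalent concentration from an on-plate standard curve.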
Fluorescein fluor: compound fluoresces in the fluorescein spectral region. 59,000 compounds, 0.91% hits. Compound autofluorescence, 480/540 nm, fluorescein-equivalent; hits give high values. max fluorescein-equivalent concentration, M; in the data active means max fluorescein-equivalent concentration above about 10 nM; inconclusive means between about 1.1 nM and that limit
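Spectral profiling of library compounds in the fluorescein window (480 nm excitation, 540 nm emission) after 15 min at room temperature in pH 8.0 Tris (100 mM). Values are dye-equivalent concentrations.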
The depositor's hits bear a star; i = inactive; ? = inconclusive. An excerpt weighted towards active compounds, which were near 0.9% of everything screened. Unless noted, how the calls were made is not given here.

SMILES	Resorufin autofl	A488 autofl	Rhodamine fluor	A647 autofl	Texas Red fluor	Fluorescein fluor
NC(=O)N1c2ccccc2C=Cc2ccccc21	i	i	i	3.8e-08	i	?
COCC(=O)N1CCC[C@@]2(CCN(Cc3ccccc3)C2)C1	i	i	i	7e-09	i	i
N#CC(c1nc2ccccc2nc1N1CCCC1)S(=O)(=O)c1cccs1 (stereo unspecified)	i	i	i	2.8e-08	i	1.7e-08M*
CCOC(=O)Nc1ccc(NCc2ccc(F)cc2)nc1N	i	i	i	3.1e-08	i	1.6e-08M*
Cn1c(CN2CCOCC2)c(C#N)c2ccccc21	i	i	i	1e-09	i	?
CC1(C)N=C(N)N=C(N)N1c1cccc(CSc2ccccc2)c1	i	i	i	4.8e-09	i	?
CC1(C)c2ccccc2N2CC(=O)NC21/C=C/c1ccco1 (stereo unspecified)	i	i	i	1e-09	i	?
COc1cc(/C=C\C(=O)N2CCCCC2=O)cc(OC)c1OC	i	i	i	1.7e-08	i	i
CC(=O)OCC(=O)NCc1ccc2c(c1)OCO2	i	i	i	4e-08	i	?
COc1cccc(C2=CC(c3ccccc3)n3ncnc3N2)c1 (stereo unspecified)	i	i	i	6.1e-09	i	?
Cc1ccc(/C=c2\s/c(=C(/C#N)C(=O)N3CCCC3)n(Cc3ccco3)c2=O)s1	i	?	i	1.1e-08	?	6.4e-08M*
O=C1c2ccccc2C(=O)N1CCC(=O)N1CCCc2ccccc21	i	i	i	1.7e-08	i	i
O=c1c2ccccc2c(/C=N/n2cnnc2)c(O)n1-c1ccccc1F	i	i	i	2.8e-09	i	1.3e-08M*
CC(=O)Oc1ccc(/C=C\C(=O)C[C@@H]2O[C@@H](Oc3cc(OC(C)=O)c4c(c3)O[C@@H](c3ccc(OC(C)=O)cc3)CC4=O)[C@H](OC(C)=O)[C@H](OC(C)=O)[C@@H]2OC(C)=O)cc1	i	i	i	5.2e-09	i	1.3e-08M*
CO[C@@H]1/C=C\O[C@]2(C)Oc3c(C)c(O)c4c(O)c(c(CN5CCN(C)CC5)c(O)c4c3C2=O)NC(=O)/C(C)=C\C=C[C@@H](C)[C@@H](O)[C@H](C)[C@@H](O)[C@H](C)[C@H](OC(C)=O)[C@@H]1C	i	i	i	2.7e-08	i	?
CCOc1cccc2cc(C(=O)N3CCc4ccccc43)c(=O)oc12	?	i	1.1e-08M*	1e-09	2.3e-08M*	?
O=c1c(-c2ccc(Cl)cc2)[n+]([O-])c2ccccc2n1O	i	i	i	1e-09	i	1.6e-08M*
N=c1c(S(=O)(=O)c2ccccc2)cc2c(=O)n3ccccc3nc2n1Cc1ccco1	i	i	i	3.5e-09	i	?
O=C(c1ccco1)[C@@H]1[C@@H]2C(=O)N(c3ccccc3)C(=O)[C@@H]2C2c3ccccc3C=CN21 (stereo partly specified)	i	i	i	4e-09	i	1.8e-08M*
Cc1ccc(C2C(C#N)=C(N)SC(N)=C2C#N)cc1	i	i	i	4.6e-08	i	2.3e-08M*
N#CC1=C(N)C(C#N)(C#N)C(c2ccc[nH]2)C2CCCC=C12 (stereo unspecified)	i	i	i	1e-09	i	1.3e-08M*
Cc1cccc(OCC(=O)NCC(=O)n2nc(C)cc2C)c1	i	i	i	7.9e-08	i	1.2e-08M*
CC1=C(C#N)C(c2ccoc2)C(C(=O)OCc2ccccc2)=C(N)S1 (stereo unspecified)	i	i	i	7.1e-09	i	i
Cc1cc(C)c(S(=O)(=O)N(CC(=O)O)C2CCCCC2)c(C)c1	i	i	i	3.5e-08	i	2.6e-08M*
Cc1cc2nc3c(=O)[nH]c(=O)nc-3n(CC(O)C(O)C(O)CO)c2cc1C (stereo unspecified)	?	3.1e-08M*	?	1e-09	i	7.8e-07M*
Cc1cc(C)n(C(=O)COc2c(C)cccc2C)n1	i	i	i	3.9e-08	i	?
CN1C(=O)c2cccc(N(C)C)c2C1=O	i	i	i	2.6e-08	i	?
